Screening results as filed in PubChem BioAssay.
USP30 inh: human USP30 deubiquitinase inhibition | purified USP30, Ub-rhodamine cleavage fluorescence | inhibition, % at 25 µM | AID 1645860 | 47,000 tested, 5.3% active
USP17 inh: blocks human USP17 ubiquitin-rhodamine cleavage | 47,000 tested, 6.5% active | purified USP17, Ub-rhodamine cleavage fluorescence, 3 h | inhibition, % at 50 µM
Target sequence (A8MUK1 whole entry, looked up): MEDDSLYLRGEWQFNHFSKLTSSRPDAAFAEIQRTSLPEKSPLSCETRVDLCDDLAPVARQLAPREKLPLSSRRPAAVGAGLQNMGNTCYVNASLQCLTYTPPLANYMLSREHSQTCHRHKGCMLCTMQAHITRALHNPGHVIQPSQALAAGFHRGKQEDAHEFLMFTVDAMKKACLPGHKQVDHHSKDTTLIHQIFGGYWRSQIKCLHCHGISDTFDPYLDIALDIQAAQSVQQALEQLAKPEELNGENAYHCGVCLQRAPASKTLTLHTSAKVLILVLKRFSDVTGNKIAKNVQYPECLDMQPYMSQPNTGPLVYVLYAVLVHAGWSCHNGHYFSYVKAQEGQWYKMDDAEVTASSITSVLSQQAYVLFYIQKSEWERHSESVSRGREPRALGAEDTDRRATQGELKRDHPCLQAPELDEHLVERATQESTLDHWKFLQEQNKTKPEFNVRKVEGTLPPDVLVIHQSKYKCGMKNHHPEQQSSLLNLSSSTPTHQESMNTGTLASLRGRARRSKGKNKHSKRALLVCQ
USP8 inh: blocks human USP8 ubiquitin-rhodamine cleavage; P40818; purified USP8, Ub-rhodamine cleavage fluorescence, 30 min; inhibition, % at 20 µM; 47,000 tested, 4.2% active; AID 1645853
Numbers stand for hits; . = inactive; / = not tested or not shown. The list is not random: actives were taken first. Their share in the collection is about 12%. Cut-off read from the data, not from the text of the source: active = inhibition above about 30%; inactive = the rest.

SMILES	USP30 inh	USP17 inh	USP8 inh
COc1ccc(NC(=O)C2[C@@H]3C(=O)N(C4CCCCC4)C(=O)[C@@H]3[C@H]3c4ccccc4C=CN23)cc1 (some centres not stated)	.	60	78
Cc1snc(SCc2nc(COc3ccc(Cl)cc3Cl)n[nH]2)c1C#N	40	.	.
CCCn1c(=O)c2nscc2n(CC(=O)Nc2ccc(C)cc2F)c1=O	.	.	.
OCc1ccc(OCCN2CCN(c3ncc(C(F)(F)F)cc3Cl)CC2)cc1	.	.	.
NC(=O)c1cccc(Nc2nc(C(F)(F)F)nc3ccccc23)c1	.	.	.
CCOc1ccc(S(=O)(=O)N(CC(=O)NCc2ccccc2C)c2ccccc2)cc1	.	45	.
CN(Cc1ccccc1)C(=O)c1ccc(CNS(=O)(=O)c2ccc(F)cc2)cc1	.	.	.
CC1(C)CS(=O)(=O)N(c2cccc(C(=O)NCCc3ccccc3F)c2)C1=O	.	.	.
CN(C)c1cc(C(=O)NC2CC2)c2cc(F)ccc2n1	.	.	.
O=C(CN(Cc1ccc(F)cc1)S(=O)(=O)c1ccccc1)Nc1ccccc1C(F)(F)F	.	.	.
COc1ccccc1NC(=O)Cn1cc(C(=O)c2ccc(C)cc2)c(=O)c2cc(C)ccc21	.	.	.
CN(C)c1ccc(-c2noc(C(=O)NCc3ccncc3)n2)cc1	31	.	.
COc1ccc2[nH]c3c(N4CCN(c5ccccc5F)CC4)ncnc3c2c1	.	41	.
COc1ccc(-c2cc(C)no2)cc1S(=O)(=O)N(C)Cc1ccccc1	.	.	.
COc1ccc(CNc2nn3c(-c4cncc(OC)c4)cnc3s2)cc1	100.4	.	.
COc1ccccc1-c1coc2cc(OC(=O)c3ccc(C(C)(C)C)cc3)ccc2c1=O	.	.	.
CC(C)(C)OC(=O)N1Cc2ccccc2C[C@H]1C(=O)N1CCC(C(=O)N[C@H](CC(N)=O)C(=O)O)(c2ccccc2)CC1	.	.	50.2
O=C(NCc1ccncc1)c1nc(-c2ccncc2)no1	.	.	.
Cc1cc(NC(=O)c2ccc([N+](=O)[O-])cc2)ccc1NC(=O)Cc1ccccc1	.	.	.
CCN(CC)S(=O)(=O)c1cc(C(=O)N2CCN=C2Cc2c(C)cc(C(C)(C)C)cc2C)ccc1F	.	.	.
COCCCNC(=O)c1nnn(-c2cccc3c2CCN(Cc2ccccn2)C3)c1C	.	.	.
O=C(O)CCNC(=O)/C(=C\c1ccc(Br)cc1)NC(=O)c1ccco1	.	.	.
COc1ccc(C(=O)Cn2c(=O)n(Cc3ccccc3)c(=O)c3cc(Cl)ccc32)cc1	.	.	.
CC1CCN(S(=O)(=O)c2ccc3[nH]cc(C(=O)NCc4ccco4)c(=O)c3c2)CC1	.	55	.
CSc1ccc(CNC(=O)Cn2nc(C)c3c(C)n(-c4ccccc4)nc3c2=O)cc1	.	40.0	88.8
SMILES	USP30 inh	USP17 inh	USP8 inh
Cc1cc(C2CCCCCN2C(=O)c2cccnc2)on1 (configuration not stated)	.	.	.
Cc1nc(C(=O)NC2CCCCC2)cc2c1[nH]c1ccccc12	.	.	.
CCC1Oc2ccc(C(=O)c3ccco3)cc2N(CC(=O)NC(C)C)C1=O (configuration not stated)	.	.	.
CC1=C(C(=O)Nc2cccnc2)C(c2cccnc2)n2nc(C(F)(F)F)nc2N1 (configuration not stated)	.	.	.
Cc1cccc(C2CC(=O)Nc3c2c(C)nn3-c2ccc3nnc(C)n3n2)c1 (configuration not stated)	.	.	.
COc1nccnc1NC1CCN(C(=O)COc2ccccc2)CC1	/	.	.
Cc1cc(NC(=O)CSc2ccc(-c3ccc(-n4cccn4)cc3)nn2)no1	.	.	.
COc1ccc(C)cc1Nc1cc(C)nc2nc(-c3ccco3)nn12	.	.	.
Cc1ccc(CN2CCN(CC(=O)NC3CCCCC3)C2=O)cc1	.	.	.
CCNC(=O)c1ccccc1CN1C(=O)C2CCCN2C(=O)c2ccccc21 (configuration not stated)	.	.	.
Cc1sc(NC(=O)CN2CCc3ccccc3C2)nc1-c1ccc2c(c1)CCN2C(=O)c1cccc(F)c1	.	.	51.2
COCC(=O)Nc1cc(F)c2nc(N3CCOCC3)ccc2c1	.	63.4	88.7
Cc1cc(OCC(=O)NCC(=O)N2CC[C@@]3(O)CCCC[C@H]3C2)c2c(C)c(C)c(=O)oc2c1	.	.	.
CCOC(=O)C1=C(CN2CCC3(CC2)OCCO3)NC(=O)NC1c1ccc(OC)cc1 (configuration not stated)	.	.	.
O=C1C(NS(=O)(=O)Cc2ccccc2F)CCN1c1ccccc1 (configuration not stated)	.	.	.
Cc1ccccc1NC(=O)c1ccn(COc2ccc(Cl)cc2)n1	.	.	.
O=C(Nc1ccc(Br)cc1)C1C2C=CC3(O2)C1C(=O)N(CCc1ccccc1)C3C(=O)NC1CCCCC1 (configuration not stated)	.	.	.
CCc1ccc(NC(=O)Cc2nnc(-c3cnccn3)o2)cc1	.	.	.
CC(OC(=O)c1ccc2ncsc2c1)C(=O)Nc1ccccc1F (configuration not stated)	.	.	.
COc1ccccc1/C=C(/C(=O)N1CCN(Cc2ccc3c(c2)OCO3)CC1)c1ccccc1	42	.	.
CCCCc1nc2sc3c(SCC(=O)Nc4cccc(C)c4)ncnc3c2c2c1CCC2	.	63.8	.
O=c1cc(CNc2ccc(Br)cc2)nc2nc(-c3ccccc3)[nH]n12	32	82	45
Cn1c2ccccc2c(=O)c2c(=O)n(Cc3ccco3)c(-c3ccccc3F)nc21	.	.	89.8
O=C(CC1C=CCC1)N1CCC(c2ccc(Nc3ccc(F)cn3)cn2)CC1 (configuration not stated)	.	32.2	.
CC(=O)[C@H]1c2c(c(O)c3c(O)cccc3c2-c2c3c(c(O)c4c(O)cccc24)C(=O)C[C@](C)(O)[C@H]3C(C)=O)C(=O)C[C@]1(C)O	.	78.0	64.2
SMILES	USP30 inh	USP17 inh	USP8 inh
CC1CCN(c2nc(-c3ccccc3)nc3sc(-c4ccccc4)cc23)CC1	.	.	.
Cc1ccc(-n2c(=O)[nH]c3c(C(N)=O)nc(C4CCCCC4)nc32)cc1	.	.	.
Cc1nnc(-c2ccc3ccn(CC(=O)Nc4ccccn4)c3c2)o1	.	.	.
Cc1ccccc1-c1nc(CN(C)S(=O)(=O)c2ccccc2)c(C)o1	55.5	.	.
COc1ccc(-c2cnnn2-c2ccc(NC(=O)c3c(F)cccc3F)cc2)cc1OC	82.8	/	.
O=C(Nc1ccccc1)c1ccc(N2CCNC(c3ccccc3)C2)nc1 (configuration not stated)	.	.	.
Cc1cccc(S(=O)(=O)N2CC(C(=O)NC3CCCCC3)C3(CCOCC3)C2)c1 (configuration not stated)	.	.	.
O=C(NCCCc1nc2ccccc2n1Cc1c(F)cccc1Cl)c1ccco1	.	34.2	.
CCOC(=O)N1CCN(Cc2nnnn2-c2cccc(F)c2)CC1	34.4	.	.
CN(C(=O)c1cccnc1-c1nc2ccccc2s1)c1ccccc1	.	.	.
Cc1ccc(C(=O)Nc2ccc(-c3ccc(N4CCOCC4)nn3)cc2)cc1	.	.	.
O=c1[nH]/c(=C\c2ccccc2)c(=O)[nH]/c1=C\c1ccccc1	.	.	.
Cc1ccc(NC(=O)c2cc(-c3ccccn3)nc3c(Cl)cccc23)nc1	.	.	63.2
COc1cccc(CN2CC(O)=C(c3nc4ccccc4s3)C2=N)c1	.	.	.
COc1ccc(C)cc1NS(=O)(=O)c1cc2c3c(c1)CCC(=O)N3CCC2	.	.	.
